Measured values as given in PubChem BioAssay (NCATS).
Several values for one entry are separate records, joined by “and”; a condition that tells them apart may be missing. Equal values may be shown once. Records with an inconclusive call do not appear. Activity calls are given as the source filed them. Unless noted, calls follow the shape of the dose curve; as a rule, active = well fitted curve in the direction sought with a large enough effect; inconclusive = small, poorly fitted or top-dose-only effect, or another doubt; inactive = no such curve, though single readings can be large; an effect the other way counts as inactive or inconclusive.

Assays:
[1] = target: Cellular tumor antigen p53 (Homo sapiens) (UniProt P04637); test: Primary qHTS for small molecule compounds that upregulate eGFP-tagged delta133p53alpha (in N-terminal) cells. (AID 2060322); conditions: NCI-H358 eGFP-delta133p53alpha fluorescence, 24 h; activation: active compounds read high; also: nearly all actives have a fitted effect of over 75% in size; also: potency is read from the fitted curve at half-maximal effect;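 as to activation: series mostly up to about 56 µM; 0% = DMSO vehicle and 100% = reference activator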
Outline: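 NCI-H358 cells pre-induced 24 h with 10 ng/ml doxycycline to express N-terminal eGFP-delta133p53alpha, then dosed 24 h at 37C without doxycycline; fixed, Hoechst-stained, GFP intensity by laser scanning cytometry, normalized to DMSO (0%) and 57.5 uM 5-azacytidine (100%).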

[2] = target: Aldehyde dehydrogenase, mitochondrial (Homo sapiens) (UniProt P05091); test: qHTS for Inhibitors of the Aldehyde Dehydrogenase Family (ALDH2) Validation screens (AID 2061302; active = well fitted inhibition curve with a large enough effect; title and protocol of this record describe different tests;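 also: plate controls were DMSO vehicle for no effect and maximal DPI positive control response for full effect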)
[3] = target: Retinaldehyde dehydrogenase 3 (Homo sapiens) (UniProt P47895); test: qHTS for Inhibitors of the Aldehyde Dehydrogenase Family (ALDH1A3) Validation screen (AID 2061312); also: % is scaled to controls: 0 for no effect and ±100 for the full control effect; nearly all actives have a fitted effect of over 45% in size
[4] = BET inhibitor-based combinations targeting novel dependencies in MECOM-rearranged (r) AML: AML-191 cell line (AID 2202236; also: nearly all actives have a fitted effect of over 35% in size; also: potency is read from the fitted curve at half-maximal effect)
Outline: (§1)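 500 cells/well; 11-pt dose curve; 48 h, standard incubator; CellTiter-Glo luminescence after 15 min RT; DMSO/empty-well normalization; AUC plus Z-AUC (mean-centered within each line).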

[5] = BET inhibitor-based combinations targeting novel dependencies in MECOM-rearranged (r) AML: SET-2 cell line (AID 2202231); conditions: SET-2 AML cells viability, CellTiter-Glo luminescence, 48 h; viability: active compounds read low, concentration not given here; also: nearly all actives have a fitted effect of over 35% in size; also: potency is read from the fitted curve at half-maximal effect;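 as to viability: plate controls were DMSO treated cells for no effect and wells without cells for full effect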
Outline: as §1

[6] = BET inhibitor-based combinations targeting novel dependencies in MECOM-rearranged (r) AML: OCI-AML3 cell line (AID 2202232); conditions: Potency: OCI-AML3 viability; also: nearly all actives have a fitted effect of over 35% in size; also: potency is read from the fitted curve at half-maximal effect
Outline: as §1

[7] = BET inhibitor-based combinations targeting novel dependencies in MECOM-rearranged (r) AML: MV-4-11 cell line (AID 2202233); also: nearly all actives have a fitted effect of over 45% in size; also: potency is read from the fitted curve at half-maximal effect
Outline: (§2)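 Cells were plated at 500 per well and exposed to each drug across an 11-point dose range for 48 hr at standard incubator conditions. Viability was read by CellTiter-Glo luminescence, and activity was expressed as AUC and per-cell-line Z-transformed AUC.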

[8] = BET inhibitor-based combinations targeting novel dependencies in MECOM-rearranged (r) AML: HNT-34 cell line (AID 2202234); also: nearly all actives have a fitted effect of over 35% in size; also: potency is read from the fitted curve at half-maximal effect
Outline: as §2

[9] = BET inhibitor-based combinations targeting novel dependencies in MECOM-rearranged (r) AML: UCSD-AML1 cell line (AID 2202235); also: nearly all actives have a fitted effect of over 40% in size; also: potency is read from the fitted curve at half-maximal effect
Outline: as §2

[10] = BET inhibitor-based combinations targeting novel dependencies in MECOM-rearranged (r) AML: AML-194 cell line (AID 2202237; also: nearly all actives have a fitted effect of over 40% in size; also: potency is read from the fitted curve at half-maximal effect)
Outline: as §1

[11] = target: Aldehyde dehydrogenase, mitochondrial (Homo sapiens) (UniProt P05091); test: qHTS for Inhibitors of the Aldehyde Dehydrogenase Family (ALDH2) Confirmatory screens (AID 2061303; active = well fitted inhibition curve with a large enough effect; title and protocol of this record describe different tests; also: % is scaled to controls: 0 for no effect and ±100 for the full control effect; nearly all actives have a fitted effect of over 45% in size)
[12] = qHTS for Inhibitors of the Aldehyde Dehydrogenase Family (ALDH1A2, ALDH1A3, ALDH2, ALDH3A1) (AID 2061307); also: % is scaled to controls: 0 for no effect and ±100 for the full control effect; nearly all actives have a fitted effect of over 50% in size
[13] = target: Aldehyde dehydrogenase, mitochondrial (Homo sapiens) (UniProt P05091); test: qHTS for Inhibitors of the Aldehyde Dehydrogenase Family (ALDH2) Primary screen (AID 2061308);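 also: plate controls were vehicle for no effect and reference inhibitor for full effect; nearly all actives have a fitted effect of over 55% in size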
[14] = target: Retinaldehyde dehydrogenase 3 (Homo sapiens) (UniProt P47895); test: qHTS for Inhibitors of the Aldehyde Dehydrogenase Family (ALDH1A3) Confirmatory screens (AID 2061311); also: nearly all actives have a fitted effect of over 60% in size; also: potency is read from the fitted curve at half-maximal effect
[15] = target: Retinal dehydrogenase 2 (Homo sapiens) (UniProt O94788); test: qHTS for Inhibitors of the Aldehyde Dehydrogenase Family (ALDH1A2) Confirmation screens (AID 2061314); also: nearly all actives have a fitted effect of over 65% in size
[16] = target: Retinaldehyde dehydrogenase 3 (Homo sapiens) (UniProt P47895); test: qHTS for Inhibitors of the Aldehyde Dehydrogenase Family (ALDH1A3) Primary screen (AID 2061315);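 also: plate controls were DMSO vehicle for no effect and reference inhibitor for full effect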
[17] = target: Aldehyde dehydrogenase 1A1 (Homo sapiens) (UniProt P00352); test: qHTS for Inhibitors of the Aldehyde Dehydrogenase Family (ALDH1A1) Confirmatory screens (AID 2061316); also: nearly all actives have a fitted effect of over 65% in size

Sequence of Cellular tumor antigen p53 (Homo sapiens) (P04637 whole entry, looked up): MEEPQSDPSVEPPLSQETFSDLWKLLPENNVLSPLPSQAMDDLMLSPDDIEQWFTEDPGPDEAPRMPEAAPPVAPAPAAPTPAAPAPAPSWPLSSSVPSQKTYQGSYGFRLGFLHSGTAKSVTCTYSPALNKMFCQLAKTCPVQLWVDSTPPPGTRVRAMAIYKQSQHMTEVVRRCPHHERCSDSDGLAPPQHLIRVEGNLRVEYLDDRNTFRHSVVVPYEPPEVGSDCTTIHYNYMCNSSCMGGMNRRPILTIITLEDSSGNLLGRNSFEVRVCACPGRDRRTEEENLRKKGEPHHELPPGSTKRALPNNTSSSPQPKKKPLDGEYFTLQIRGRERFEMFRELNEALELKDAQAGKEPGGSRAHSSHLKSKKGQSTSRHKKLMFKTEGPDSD

Nc1c2c(nc3ccccc13)CCCC2
inactive: activation [1] -15.6% and 9.21% and -7.03% | Potency [2] | Potency [3] | Potency [4]

NCCCCCCCCCCN
inactive: activation [1] 28.3% | Potency [2] | Potency [3]

Nc1nc2ccc(OC(F)(F)F)cc2s1
active: Potency [6] 20.9 µM | Potency [7] 23.5 µM | Potency [8] 16.6 µM | Potency [9] 26.3 µM
inactive: activation [1] -8.55% and 47.5% | Potency [2] | Potency [3] | viability [5] 89.4%

Nc1nnc(-c2cccc(Cl)c2Cl)c(N)n1
inactive: activation [1] 5.86% and 2.46% and -39.9% | Potency [2] | Potency [3] | viability [5] 116% | Potency [6] | Potency [7] | Potency [8] | Potency [9] | Potency [4] | Potency [10]

O=c1[nH]c2cccc(N3CCN(Cc4ccc(-c5ccccc5)cc4)CC3)c2o1
inactive: activation [1] -3.82% | Potency [11] | Potency [12] | Potency [13] | Potency [14] | Potency [3] | Potency [15] | Potency [16] | Potency [17]

CN1CCN(CCCN2c3ccccc3Sc3ccc(C(F)(F)F)cc32)CC1
inactive: activation [1] -19.8% and -3.33% and -47.4% | Potency [2] | Potency [9]
active: Potency [5] 16.6 µM | Potency [6] 16.6 µM

CC(C)NC[C@H](O)COc1ccc(CC(N)=O)cc1
inactive: activation [1] -18.8% | Potency [2] | Potency [3]

NC(=NCc1ccccc1)NC(=O)c1nc(Cl)c(N)nc1N
active: Potency [7] 5.25 µM | Potency [8] 14.8 µM | Potency [4] 20.9 µM | Potency [10] 23.5 µM
inactive: activation [1] 0.24% and 2.72% | Potency [2] | Potency [3] | Potency [9]

CC(C)(C)NCC(O)c1ccc(O)c(CO)c1 (centres undefined)
inactive: activation [1] -7.9% and 9.21% and -24.1% | Potency [2] | Potency [3] | Potency [6] | Potency [7] | Potency [8] | Potency [9] | Potency [4] | Potency [10]

NCCS(=O)O
inactive: activation [1] -4.42% | Potency [2] | Potency [3]

COc1ccc(CCC(=O)c2c(O)cc(O[C@@H]3O[C@H](CO)[C@@H](O)[C@H](O)[C@H]3O[C@@H]3O[C@@H](C)[C@H](O)[C@@H](O)[C@H]3O)cc2O)cc1O
inactive: activation [1] 8.33% | Potency [11] | Potency [12] | Potency [13]

NC(CO)C(=O)NNCc1ccc(O)c(O)c1O (centres undefined)
inactive: activation [1] -10.9% and -15.4% and 9.06% | Potency [2] | Potency [7] | Potency [8] | Potency [9] | Potency [10]

C#CC(=O)N(c1ccc(OC)cc1OC)C(C(=O)NCC(=O)OCC)c1cccs1 (centres undefined)
active: Potency [1] 7.57 µM
inactive: Potency [11] | Potency [12]

CC[C@@]1(O)C(=O)OCc2c1cc1n(c2=O)Cc2cc3c(CN(C)C)c(O)ccc3nc2-1
inactive: Potency [2] | Potency [16]
active: Potency [1] 24.6 µM and 3.38 µM | Potency [5] 0.0372 µM | Potency [6] 0.0186 µM | Potency [7] 0.0118 µM | Potency [8] 0.0083 µM | Potency [9] 0.0166 µM | Potency [4] 0.0209 µM

CC(C)(C)c1ccc(C(=O)CCCN2CCC(OC(c3ccccc3)c3ccccc3)CC2)cc1
inactive: activation [1] -44.6% | Potency [2] | Potency [3]

O=C(Nc1nc2ccccc2n1CCN1CCOCC1)c1cccc([N+](=O)[O-])c1
inactive: activation [1] 5.07% and -24.4% | Potency [2] | viability [5] 112% | Potency [8]

CNCCC(Oc1ccccc1OC)c1ccccc1 (centres undefined)
inactive: activation [1] -3.68% | Potency [2] | Potency [3]

N#Cc1ccc(C(=O)N2CCC3(CC2)N=C(N)c2c(F)ccc(F)c2N3)cn1
inactive: activation [1] 6.21% | Potency [11] | Potency [12] | Potency [13] | Potency [14] | Potency [3] | Potency [15] | Potency [16] | Potency [17]

Cc1onc(-c2c(Cl)cccc2Cl)c1C(=O)N[C@@H]1C(=O)N2[C@@H]1SC(C)(C)[C@@H]2C(=O)O
inactive: activation [1] -9.21% and 6.21% | Potency [11] | Potency [12] | Potency [13] | Potency [14] | Potency [3] | Potency [16] | Potency [17]

CC(=O)N(O)CCCCCN1C(=O)CCC1=O
inactive: activation [1] -6.25% | Potency [11] | Potency [12] | Potency [13] | Potency [14] | Potency [16] | Potency [17]

COC(=O)[C@]1(Cc2ccc(O)c(CC=C(C)C)c2)OC(=O)C(O)=C1c1ccc(O)cc1
active: Potency [14] 12.3 µM
inactive: activation [1] 1.53% | Potency [11] | Potency [12] | Potency [13] | Potency [15]
